Results as given in PubChem BioAssay.
Several values for one entry are separate records, joined by “and”; a condition that tells them apart may be missing. Identical values can stand only once. Activity calls are given as the source filed them.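 Rule for the calls, unless noted: active = thallium flux through the channel raised or lowered by more than 3 SD from vehicle-only wells, actives on both sides; inactive = the rest.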

Assays:
[1] = Wnt pathway potentiators raising nuclear beta-catenin – imaging, WNT3A-conditioned medium, mouse C2C12, NPC library, primary screen (AID 1117326; in the data active = nuclear beta-catenin stimulation mostly above about 4.2%, no sharp cut-off; inactive = mostly below about 10%); conditions: stronger effect = higher value
[2] = stimulators of insulin release from INS-1E, primary screen, cell-based, 5 mM glucose, NPC library (AID 1117329;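 active = compound raises insulin release from rat beta cells at 5 mM glucose, no numeric limit stated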); conditions: rat INS-1E insulin secretion, at 10 µM, stronger effect = higher value
[3] = growth inhibition of GSK3B-pretreated HCT116 cells – cell-based, CellTiter-Glo, 0.2 to 20 µM (AID 1117336;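 active = compounds lowering colon cancer cell viability after pretreatment blocking the GSK3B kinase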); conditions: HCT116 viability after GSK3B inhibitor, at 20 µM, stronger effect = higher value
[4] = inhibition of endothelial tube formation, primary screen, imaging, VEGF stimulated, CD31 staining, tube area, NPC library (AID 1117340;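 active = compound that reduces growth-factor-driven endothelial tube area in a mixed cell culture, no cutoff stated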); conditions: VEGF-stimulated ADSC/ECFC co-culture, at 10 µM, stronger effect = higher value
[5] = GLP1 release stimulators, primary, NCI-H716, NPC library (AID 1117341;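 active = compound raises GLP1 secretion from the human gut endocrine cells, with no numeric limit stated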); conditions: NCI-H716 cells, at 10 µM, stronger effect = higher value
[6] = HCT116 colon cancer cell growth inhibition, primary screen, CellTiter-Glo luminescence, NPC library (AID 1117342;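 active = compounds that lower survival of HCT116 colon cancer cells in the luminescence readout, no numeric limit stated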); conditions: at 20 µM (top of the series)
[7] = reduced SW480 viability measured with CellTiter-Glo, NPC library, primary (AID 1117343;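 active = compounds that lower viability of the colon cancer cells in the luminescence readout, with no numeric limit stated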); conditions: CellTiter-Glo luminescence; at 20 µM (top of the series)
[8] = NPC library primary testing for decreased DLD-1 cell viability via CellTiter-Glo (AID 1117346;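 active = compounds that lower survival of DLD-1 colon cancer cells in the luminescence readout, no cutoff given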); conditions: DLD-1 viability, CellTiter-Glo luminescence; at 20 µM (top of the series)
[9] = molecular target: 6-phosphogluconate dehydrogenase, decarboxylating (Homo sapiens) (UniProt P52209); assay: inhibition of human phosphogluconate dehydrogenase – biochemical, recombinant enzyme, NADPH absorbance, primary screen (AID 1159550;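 active = at least 20% inhibition of 6-phosphogluconate dehydrogenase activity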); conditions: recombinant 6PGD, NADPH absorbance 341 nm; at 10 µM; stronger effect = higher value
Sequence of 6-phosphogluconate dehydrogenase, decarboxylating (Homo sapiens) (P52209 whole entry, looked up): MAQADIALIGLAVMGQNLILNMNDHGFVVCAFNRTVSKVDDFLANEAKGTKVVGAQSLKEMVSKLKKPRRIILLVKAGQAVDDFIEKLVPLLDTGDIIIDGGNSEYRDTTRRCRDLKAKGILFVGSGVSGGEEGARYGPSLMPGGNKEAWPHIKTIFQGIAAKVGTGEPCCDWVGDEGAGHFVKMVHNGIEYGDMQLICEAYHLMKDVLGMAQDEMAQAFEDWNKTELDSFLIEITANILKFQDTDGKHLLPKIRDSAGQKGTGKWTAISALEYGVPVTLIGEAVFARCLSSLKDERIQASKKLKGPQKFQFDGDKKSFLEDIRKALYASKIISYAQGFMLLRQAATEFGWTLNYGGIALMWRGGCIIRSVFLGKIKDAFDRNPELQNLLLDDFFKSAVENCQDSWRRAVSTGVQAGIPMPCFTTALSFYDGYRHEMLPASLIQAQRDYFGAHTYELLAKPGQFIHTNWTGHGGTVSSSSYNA

[10] = modulation of C. elegans fzo-1 (AID 1259413; call rule not given here;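 note: fzo-1 mutant C. elegans worms in liquid wells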); conditions: C. elegans fzo-1 modulator screen, mean read-out; stronger effect = higher value
[11] = EMT-state selective cytotoxicity in co-culture – imaging, PC-3E GFP, TEM4-18 mCherry, primary screen (AID 1345086;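 active = compounds killing one labelled cell type while sparing the other, by normalised counts and ratio limits, not self-fluorescent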;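 for all read-outs here: cells exposed to compound for 72 h before imaging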;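 for red/green cell ratio (normalised): normalised mesenchymal count divided by normalised epithelial count so high means epithelial killing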); conditions: PC-3E GFP / TEM4-18 mCherry co-culture, imaging cell counts, at 1 µM; for red/green cell ratio (normalised): actives lie on both sides, counts scaled to control wells, 1 = unselective
[12] = MELAS cybrid and Rieske KO viability enhancers – cell-based, MELAS cybrids, Rieske KO mouse fibroblasts, CellTiter-Glo, primary screen (AID 1508586;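 active = mean z-score across replicates of 1.96 or higher in either the MELAS or the Rieske mutant cell line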;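 note: z relative to plate mean and SD of compound and empty wells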); conditions: low glucose
[13] = molecular target: NAD(+) hydrolase SARM1 (Homo sapiens) (UniProt Q6SZW1); assay: blocking NAD cleavage by SARM1 SAM-TIR – cell lysate, NAD-Glo luminescence (AID 1508614;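 active = compound whose remaining NAD level is above about 45 nM, limit read from the data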;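 note: higher remaining NAD means stronger inhibition of SARM1 NADase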); conditions: SAM-TIR HEK293T lysate NADase, at 1 µM, stronger effect = higher value
Sequence of NAD(+) hydrolase SARM1 (Homo sapiens) (Q6SZW1 whole entry, looked up, the tested form may be a part): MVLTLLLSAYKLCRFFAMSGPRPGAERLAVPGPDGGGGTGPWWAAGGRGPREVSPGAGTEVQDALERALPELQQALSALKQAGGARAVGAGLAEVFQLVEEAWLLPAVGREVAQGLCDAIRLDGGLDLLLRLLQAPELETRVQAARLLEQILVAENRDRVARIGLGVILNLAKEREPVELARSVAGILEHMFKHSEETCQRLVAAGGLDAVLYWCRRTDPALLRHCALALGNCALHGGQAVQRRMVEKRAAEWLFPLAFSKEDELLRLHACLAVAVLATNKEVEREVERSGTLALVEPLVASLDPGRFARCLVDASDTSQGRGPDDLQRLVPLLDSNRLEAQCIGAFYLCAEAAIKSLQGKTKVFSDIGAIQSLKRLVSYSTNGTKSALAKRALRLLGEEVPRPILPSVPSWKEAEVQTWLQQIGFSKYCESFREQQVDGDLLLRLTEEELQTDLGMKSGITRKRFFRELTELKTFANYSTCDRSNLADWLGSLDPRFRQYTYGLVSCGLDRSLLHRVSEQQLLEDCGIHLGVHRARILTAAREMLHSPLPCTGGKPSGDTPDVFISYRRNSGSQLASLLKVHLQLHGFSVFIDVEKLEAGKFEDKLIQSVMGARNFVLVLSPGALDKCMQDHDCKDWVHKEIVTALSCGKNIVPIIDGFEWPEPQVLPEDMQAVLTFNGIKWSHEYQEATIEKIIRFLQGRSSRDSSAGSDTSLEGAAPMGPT

[14] = molecular target: Mitogen-activated protein kinase 7 (Homo sapiens) (UniProt Q13164); assay: Gal4-ERK5 driven luciferase induction – cell-based, HTS, primary screen (AID 1508626;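 active = luciferase signal above three times the same-plate solvent-only control wells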;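 note: luciferase driven by Gal4-ERK5 fusion binding five Gal4 sites before minimal TATA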); conditions: HeLa Gal4-ERK5 transactivation, 18 h, at 5 µM, stronger effect = higher value
Sequence of Mitogen-activated protein kinase 7 (Homo sapiens) (Q13164 whole entry, looked up, the tested form may be a part): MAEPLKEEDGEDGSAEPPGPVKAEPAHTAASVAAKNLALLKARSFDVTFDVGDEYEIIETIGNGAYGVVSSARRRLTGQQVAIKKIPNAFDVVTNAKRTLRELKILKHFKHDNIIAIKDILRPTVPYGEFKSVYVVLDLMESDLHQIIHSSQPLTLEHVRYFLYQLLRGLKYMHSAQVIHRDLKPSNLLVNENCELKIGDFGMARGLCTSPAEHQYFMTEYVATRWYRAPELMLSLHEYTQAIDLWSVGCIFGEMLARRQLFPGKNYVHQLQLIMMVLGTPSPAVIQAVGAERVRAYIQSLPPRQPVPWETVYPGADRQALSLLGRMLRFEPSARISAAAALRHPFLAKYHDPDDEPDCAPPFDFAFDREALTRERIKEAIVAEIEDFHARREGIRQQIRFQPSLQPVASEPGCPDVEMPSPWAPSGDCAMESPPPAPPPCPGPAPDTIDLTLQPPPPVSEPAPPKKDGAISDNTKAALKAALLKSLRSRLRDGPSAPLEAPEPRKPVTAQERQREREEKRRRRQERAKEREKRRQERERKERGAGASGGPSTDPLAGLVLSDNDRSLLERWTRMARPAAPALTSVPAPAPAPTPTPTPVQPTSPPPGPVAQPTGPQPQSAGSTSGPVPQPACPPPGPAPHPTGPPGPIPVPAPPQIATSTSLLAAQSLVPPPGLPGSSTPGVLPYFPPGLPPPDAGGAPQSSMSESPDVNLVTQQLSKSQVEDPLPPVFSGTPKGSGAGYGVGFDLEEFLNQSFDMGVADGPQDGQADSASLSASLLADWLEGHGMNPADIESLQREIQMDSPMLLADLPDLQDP

[15] = test system: F380Y; assay: BK channel mutant inhibitors and activators – cell-based, U2OS BacMam, thallium flux, beta subunits, selectivity assay, profiling panel (AID 1259406); conditions: U2OS BacMam BK variants, at 30 µM;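 note: initial slope of Thallos dye fluorescence rise after thallium is added; log ratio against the mean of 0.3% DMSO vehicle wells on the same plate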
[16] = test system: F380Y/beta1; assay: as above; conditions: U2OS BacMam BK variants, at 30 µM
[17] = test system: F380Y/beta2Delta; assay: as above; conditions: U2OS BacMam BK variants, at 30 µM
[18] = growth inhibition, single agents and combos, ICB984, cell-based, cisplatin or BGB combos, synergistic combos for chromothripsis tumors (AID 1671451; call rule not given here;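 note: cells exposed for 96 hours before readout; 0% = vehicle DMSO and 100% = killing by high DMSO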); conditions: ICB984 medulloblastoma cells, drug combinations, stronger effect = higher value
[19] = measured here: epithelial PC-3E GFP cell survival
[20] = measured here: mesenchymal TEM4-18 mCherry cell survival
[21] = MELAS cybrid survival, CellTiter-Glo 48 h, stronger effect = higher value
[22] = Rieske KO mouse fibroblast survival, CellTiter-Glo 72 h

COCCOC(=O)C1=C(C)NC(C)=C(C(=O)OC(C)C)C1c1cccc([N+](=O)[O-])c1 (stereo not drawn)
1.07: normalised cell number [11, 19]
1.17: normalised cell number [11, 20]
inactive: nuclear beta-catenin stimulation ([1]; at 10 µM) -0.6% | insulin secretion stimulation [2] -0.5% | viability decrease [3] 46.2% | tube area decrease [4] -1.2% | GLP1 secretion stimulation [5] -0.1% | viability decrease (inhibition) [8] 27.1% | inhibition [9] 2.88% | mean signal [10] 225 | red/green cell ratio (normalised) [11] 1.09 | z-score [12, 21] -0.249 and 1.31 and 0.763 | remaining NAD [13] 10 nM | luciferase signal [14] 48 AU | log fold change Tl+ flux [15] -0.0169 | log fold change Tl+ flux [16] 0.0464
1.2%: nuclear beta-catenin stimulation ([1]; stimulation, at 2 µM)
-0.137 and 1.51 and 1.35: z-score [12, 22]
active: inhibition of viability [6] 77.9% | viability decrease (inhibition) [7] 55.7% | log fold change Tl+ flux [17] -0.122

NS(=O)(=O)c1cc2c(cc1Cl)NCNS2(=O)=O
0.408 and -0.255: z-score [12, 22]
0.8%: nuclear beta-catenin stimulation ([1]; stimulation, at 2 µM)
1.24: normalised cell number [11, 19]
1.11: normalised cell number [11, 20]
inactive: nuclear beta-catenin stimulation ([1]; at 10 µM) 0.4% | insulin secretion stimulation [2] -1.9% | viability decrease [3] -1.55% | tube area decrease [4] -9% | GLP1 secretion stimulation [5] -0.3% | inhibition of viability [6] 0.1% | viability decrease (inhibition) [7] 5.4% | viability decrease (inhibition) [8] -1% | inhibition [9] -1.9% | mean signal [10] 233 | red/green cell ratio (normalised) [11] 0.89 | z-score [12, 21] -0.267 and -0.584 | remaining NAD [13] 10 nM | luciferase signal [14] 96 AU | log fold change Tl+ flux [15] -0.0347 | log fold change Tl+ flux [16] -0.00418 | log fold change Tl+ flux [17] -0.0515

O=C(O)CCCc1ccccc1
-6.76%: inhibition ([18]; measured here: 5 uM single agent, at 5 µM)
-13.4%: inhibition ([18]; BGB IC40 combo, at 0.005 µM)
1.11: normalised cell number [11, 20]
3.61%: inhibition ([18]; cisplatin combo, at 0.05 µM)
-0.148 and -0.948: z-score [12, 22]
-2.57%: inhibition ([18]; BGB IC20 combo, at 0.005 µM)
6.23%: inhibition ([18]; BGB IC40 combo, at 0.05 µM)
0.9%: nuclear beta-catenin stimulation ([1]; stimulation, at 2 µM)
inactive: nuclear beta-catenin stimulation ([1]; at 10 µM) 0.2% | insulin secretion stimulation [2] 1.8% | viability decrease [3] -6.2% | tube area decrease [4] -15% | GLP1 secretion stimulation [5] -1.1% | inhibition of viability [6] 0.1% | viability decrease (inhibition) [7] 12.5% | viability decrease (inhibition) [8] -3.9% | inhibition [9] -10% | mean signal [10] 232 | red/green cell ratio (normalised) [11] 1 | z-score [12, 21] -0.2 and -0.108 | remaining NAD [13] 10 nM | inhibition ([18]; at 0.5 µM) -32.1% | log fold change Tl+ flux [15] 0.0311 | log fold change Tl+ flux [16] 0.0211 | log fold change Tl+ flux [17] -0.00447
-20.8%: inhibition ([18]; cisplatin combo, at 5 µM)
1.12: normalised cell number [11, 19]
-38.8%: inhibition ([18]; cisplatin combo, at 0.5 µM)

N[C@@H](Cc1cc(I)c(Oc2cc(I)c(O)c(I)c2)c(I)c1)C(=O)O
1.02: normalised cell number [11, 20]
active: log fold change Tl+ flux [16] 0.13 | log fold change Tl+ flux [17] 0.163
0.96: normalised cell number [11, 19]
-1.8%: nuclear beta-catenin stimulation ([1]; stimulation, at 2 µM)
inactive: nuclear beta-catenin stimulation ([1]; at 10 µM) -0.2% | insulin secretion stimulation [2] 1.4% | viability decrease [3] 24.1% | tube area decrease [4] 5.6% | GLP1 secretion stimulation [5] 0.1% | inhibition of viability [6] 36.7% | viability decrease (inhibition) [7] 26% | viability decrease (inhibition) [8] -2% | inhibition [9] 12.1% | mean signal [10] 252 | red/green cell ratio (normalised) [11] 1.06 | z-score [12, 21] -0.661 and -0.549 | remaining NAD [13] 10 nM | luciferase signal [14] 112 AU | log fold change Tl+ flux [15] -0.00167
-0.144 and -1.61: z-score [12, 22]

CCCCNc1cc(C(=O)O)cc(S(N)(=O)=O)c1Oc1ccccc1
1.1: normalised cell number [11, 19]
inactive: nuclear beta-catenin stimulation ([1]; at 10 µM) 0.1% | insulin secretion stimulation [2] -0.7% | viability decrease [3] -57% | tube area decrease [4] 3.7% | GLP1 secretion stimulation [5] -2.2% | inhibition of viability [6] 2.63% | viability decrease (inhibition) [7] 2.4% | viability decrease (inhibition) [8] -4.2% | inhibition [9] 0% | mean signal [10] 228 | red/green cell ratio (normalised) [11] 0.96 | z-score [12, 21] -0.34 and 0.797 and -0.227 | remaining NAD [13] 10 nM | luciferase signal [14] 32 AU | log fold change Tl+ flux [15] 0.0239 | log fold change Tl+ flux [16] -0.0436 | log fold change Tl+ flux [17] -0.0452
-0.392 and -0.0528 and -1.25: z-score [12, 22]
-0.1%: nuclear beta-catenin stimulation ([1]; stimulation, at 2 µM)
1.05: normalised cell number [11, 20]

CC1Cc2ccccc2N1NC(=O)c1ccc(Cl)c(S(N)(=O)=O)c1 (stereo not drawn)
inactive: nuclear beta-catenin stimulation ([1]; at 10 µM) 1% | insulin secretion stimulation [2] -0.1% | viability decrease [3] -7.2% | tube area decrease [4] 2.8% | GLP1 secretion stimulation [5] 4.6% | inhibition of viability [6] -2.13% | viability decrease (inhibition) [7] -2.3% | viability decrease (inhibition) [8] 3.8% | inhibition [9] 0.53% | mean signal [10] 231 | red/green cell ratio (normalised) [11] 1.37 | z-score [12, 21] -0.244 and 0.521 and 0.421 | remaining NAD [13] 10 nM | luciferase signal [14] 56 AU | log fold change Tl+ flux [15] 0.00177 | log fold change Tl+ flux [16] 0.039 | log fold change Tl+ flux [17] 0.049
1.01: normalised cell number [11, 19]
0.75 and 0.194 and 0.772: z-score [12, 22]
1.38: normalised cell number [11, 20]
6%: nuclear beta-catenin stimulation ([1]; stimulation, at 2 µM)
